Laboratory results reported in PubChem BioAssay (Tox21).
Records with an inconclusive call do not appear. Active and inactive are the calls of the source. Unless noted, calls come from the whole dose curve; as a rule, active = well fitted curve in the direction sought with a large enough effect in the repeat runs; inconclusive = weak or mixed curves; inactive = no such curve, though single readings can be large; an effect the other way counts as inactive or inconclusive.

Legend:
[1] = target: Aryl hydrocarbon receptor (Homo sapiens) (UniProt P35869); assay: qHTS assay to identify small molecule that activate the aryl hydrocarbon receptor (AhR) signaling pathway (AID 743085);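 note: HG2L7.5c1 human HepG2 liver cells with stably integrated DRE-driven firefly reporter; series mostly up to about 70 µM; nearly all actives have a fitted effect of over 15% in size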
Method in brief: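 Measured in HG2L7.5c1 cells: CellTiter-Fluor signal (30 min incubation, 37C) for viability, then luciferase luminescence (30 min, room temperature). Compound contact time was 24 h at 37C, following a 5 h pre-incubation.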

[2] = qHTS assay to identify small molecule that activate the aryl hydrocarbon receptor (AhR) signaling pathway - cell viability counter screen (AID 743086);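 note: HepG2 liver cells carrying the AhR DRE luciferase reporter; series mostly up to about 70 µM; nearly all actives have a fitted effect of over 45% in size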
Method in brief: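 HepG2-AhR-luc (HG2L7.5c1) cells, 4000/well, were preincubated 5 h at 37C, exposed to compound in qHTS format for 24 hr at 37C, then given CellTiter-Fluor for 30 min; viability was read as fluorescence in the reporter wells.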

[3] = target: Peroxisome proliferator-activated receptor gamma (Homo sapiens) (UniProt P37231); assay: qHTS assay to identify small molecule agonists of the peroxisome proliferator-activated receptor gamma (PPARg) signaling pathway (AID 743094; active = well fitted activation curve with a large enough effect in the signal ratio in the repeat runs, not every such curve was filed as active; the % refers to the signal ratio)
Method in brief: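 Following 5 h plating at 37C, PPARg-bla HEK293H cells receive compound or DMSO for 17 h; fluorescence intensity is recorded after LiveBLAzer B/G loading for 1 h at room temperature.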

[4] = target: Peroxisome proliferator-activated receptor gamma (Homo sapiens) (UniProt P37231); assay: qHTS assay to identify small molecule antagonists of the peroxisome proliferator-activated receptor gamma (PPARg) signaling pathway (AID 743191; calls by dose curve; note: series mostly up to about 63 µM; nearly all actives have a fitted effect of over 30% in size)
Method in brief: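 GeneBLAzer PPARg UAS-bla HEK293H cells carrying a UAS-driven beta-lactamase reporter were plated at 3000 cells/well, preincubated 5 h at 37C, then given compound for 17 h at 37C; LiveBLAzer B/G FRET substrate was read after 1 h at room temperature.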

[5] = qHTS assay to identify small molecule antagonists of the peroxisome proliferator-activated receptor gamma (PPARg) signaling pathway - cell viability counter screen (AID 743194); note: nearly all actives have a fitted effect of over 55% in size
Method in brief: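 PPARg-UAS-bla HEK293H cells were plated, rested 5 h at 37 C, then treated with compounds plus rosiglitazone (50 nM final) for 17 h at 37 C; viability was then read by CellTiter-Glo luminescence after 30 min at room temperature.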

[6] = qHTS assay for small molecule agonists of the antioxidant response element (ARE) signaling pathway (AID 743202; active = well fitted activation curve with a large enough effect in the signal ratio in the repeat runs, not every such curve was filed as active; the % refers to the signal ratio)
Method in brief: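 Read-out: LiveBLAzer B/G FRET substrate fluorescence after 2 h at room temperature, following 16 h compound treatment at 37 C of HepG2 cells carrying an ARE-driven beta-lactamase reporter.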

[7] = qHTS assay for small molecule agonists of the antioxidant response element (ARE) signaling pathway - cell viability counter screen (AID 743203; calls by dose curve; note: nearly all actives have a fitted effect of over 55% in size)
Method in brief: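 Compounds in DMSO were pinned onto ARE-bla HepG2 cells plated 5 hrs earlier at 2,000 cells/well. Sixteen hours later at 37C/5% CO2, CellTiter-Glo was added and luminescence measured after 30 min at room temperature.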

[8] = qHTS assay for small molecule activators of the heat shock response signaling pathway (AID 743210; active = well fitted activation curve with a large enough effect in the signal ratio in the repeat runs, with a control signal flat, not every such curve was filed as active; the % refers to the signal ratio; note: series mostly up to about 63 µM)
Method in brief: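 HSE-bla HeLa cells (beta-lactamase reporter under heat shock response elements) were exposed to compounds for 5 h at 37 C, then loaded with LiveBLAzer B/G FRET substrate for 2.5 h at room temperature before fluorescence reading.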

[9] = qHTS assay to identify small molecule agonists of the peroxisome proliferator-activated receptor delta (PPARd) signaling pathway - cell viability counter screen (AID 743211); note: nearly all actives have a fitted effect of over 55% in size
Method in brief: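 Following 5 h plating at 37 C and 5% CO2, PPARd UAS-bla HEK293H cells took up test compounds for 17 h. Viability was quantified by luminescence 30 min after CellTiter-Glo addition at room temperature.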

[10] = target: Peroxisome proliferator-activated receptor delta (Homo sapiens) (UniProt Q03181); assay: qHTS assay to identify small molecule agonists of the peroxisome proliferator-activated receptor delta (PPARd) signaling pathway (AID 743212; calls by dose curve)
Method in brief: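 GeneBLAzer PPARd UAS-bla HEK293H cells (beta-lactamase reporter under UAS control), plated and rested 5 h at 37 C, then exposed to compounds in DMSO at 37 C; LiveBLAzer B/G FRET substrate added, 2 h room temperature, fluorescence read.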

[11] = qHTS assay to identify small molecule antagonists of the peroxisome proliferator-activated receptor delta (PPARd) signaling pathway - cell viability counter screen (AID 743213); note: nearly all actives have a fitted effect of over 50% in size
Method in brief: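 Same-well viability: cells pre-incubated 5 h, dosed with compound plus 300 nM L165041, kept 17 h at 37 C, FRET substrate 2 h RT, then CellTiter-Glo 30 min RT and luminescence.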

[12] = target: Peroxisome proliferator-activated receptor delta (Homo sapiens) (UniProt Q03181); assay: qHTS assay to identify small molecule antagonists of the peroxisome proliferator-activated receptor delta (PPARd) signaling pathway (AID 743215; active = well fitted inhibition curve with a large enough effect in the signal ratio in the repeat runs, not every such curve was filed as active; the % refers to the signal ratio;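 note: cells stimulated with agonist L165041 at 300 nM final during compound exposure; series mostly up to about 62 µM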)
Method in brief: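 With L165041 present at 300 nM final, compounds were incubated 17 h at 37 C on PPARd UAS-bla HEK293H cells. A FRET-based beta-lactamase substrate was then applied for 2 h at room temperature and fluorescence intensity recorded.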

[13] = qHTS assay to identify small molecule agonists of the farnesoid-X-receptor (FXR) signaling pathway - cell viability counter screen (AID 743218); note: nearly all actives have a fitted effect of over 45% in size
Method in brief: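 After 16 h at 37 C with test compounds, FXR-bla HEK 293T cells were given LiveBLAzer B/G substrate for 2 h at RT and then CellTiter-Glo; luminescence was taken after 30 min.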

[14] = qHTS assay to identify small molecule antagonists of the farnesoid-X-receptor (FXR) signaling pathway - cell viability counter screen (AID 743221; active = well fitted cell-killing curve with a large enough effect in the repeat runs, not every such curve was filed as active; note: nearly all actives have a fitted effect of over 50% in size)
Method in brief: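 Compound effects on cell number were measured as CellTiter-Glo luminescence in HEK 293T cells expressing FXR-UAS-bla, after 16 h at 37 C with 50 uM CDCA (final).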

[15] = qHTS assay to identify small molecule agonists of the vitamin D receptor (VDR) signaling pathway - cell viability counter screen (AID 743224); note: series mostly up to about 63 µM; nearly all actives have a fitted effect of over 50% in size
Method in brief: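 Here cell health was gauged by luminescent ATP detection (CellTiter-Glo, 30 min RT) in VDR-bla cells that had been incubated with test compounds for 16 h at 37C and 5% CO2.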

[16] = qHTS assay for small molecule activators of the heat shock response signaling pathway - cell viability counter screen (AID 743209); note: nearly all actives have a fitted effect of over 50% in size
Method in brief: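 Counter screen for cytotoxicity in HeLa HSE-bla reporter cells. Treatment was 5 h at 37 C; viability was detected by luminescent ATP assay (CellTiter-Glo) in the same wells as the beta-lactamase read.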

[17] = target: Vitamin D3 receptor (Homo sapiens) (UniProt P11473); assay: qHTS assay to identify small molecule agonists of the vitamin D receptor (VDR) signaling pathway (AID 743222; calls by dose curve)
Method in brief: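 VDR-bla cells were seeded, left 4 h, treated with compounds in DMSO for 16 h, incubated 2 h at RT with B/G FRET substrate, and read for fluorescence.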

[18] = target: Vitamin D3 receptor (Homo sapiens) (UniProt P11473); assay: qHTS assay to identify small molecule antagonists of the vitamin D receptor (VDR) signaling pathway (AID 743223; active = well fitted inhibition curve with a large enough effect in the signal ratio in the repeat runs, not every such curve was filed as active; the % refers to the signal ratio)
Method in brief: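 Beta-lactamase activity in VDR-bla cells is measured by FRET substrate fluorescence (2 h, room temperature) after cells spend 16 h at 37C with test compound and 3 nM final 1alpha,25-dihydroxyvitamin D3.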

[19] = target: Bile acid receptor (Homo sapiens) (UniProt Q96RI1); assay: qHTS assay to identify small molecule antagonists of the farnesoid-X-receptor (FXR) signaling pathway (AID 743217; active = well fitted inhibition curve with a large enough effect in the signal ratio in the repeat runs, not every such curve was filed as active; the % refers to the signal ratio)
Method in brief: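 In this cell-based antagonist screen, inhibition of CDCA-driven (50 uM final) UAS-beta-lactamase expression in HEK 293T cells was measured by FRET fluorescence following 16 h compound exposure at 37 °C.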

[20] = target: Bile acid receptor (Homo sapiens) (UniProt Q96RI1); assay: qHTS assay to identify small molecule agonists of the farnesoid-X-receptor (FXR) signaling pathway (AID 743220; active = well fitted activation curve with a large enough effect in the signal ratio in the repeat runs, not every such curve was filed as active; the % refers to the signal ratio)
Method in brief: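 Beta-lactamase reporter under UAS control in GeneBLAzer FXR HEK 293T cells (5000/well) measured with LiveBLAzer FRET substrate after 2 h at room temperature. Compound exposure lasted 16 h at 37C.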

Measured: Potency

Vitamin D3 receptor (Homo sapiens), sequence (P11473 whole entry, looked up): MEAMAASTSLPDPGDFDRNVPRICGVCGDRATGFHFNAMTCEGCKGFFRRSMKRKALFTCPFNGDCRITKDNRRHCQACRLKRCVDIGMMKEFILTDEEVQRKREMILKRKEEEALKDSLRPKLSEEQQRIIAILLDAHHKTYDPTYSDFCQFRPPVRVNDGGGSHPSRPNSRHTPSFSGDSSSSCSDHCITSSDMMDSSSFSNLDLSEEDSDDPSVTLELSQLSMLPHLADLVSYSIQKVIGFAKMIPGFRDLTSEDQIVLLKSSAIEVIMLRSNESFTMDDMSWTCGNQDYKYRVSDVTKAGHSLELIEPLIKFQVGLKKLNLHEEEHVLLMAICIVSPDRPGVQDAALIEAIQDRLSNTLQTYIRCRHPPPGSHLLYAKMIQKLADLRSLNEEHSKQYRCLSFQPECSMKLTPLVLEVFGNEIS
Peroxisome proliferator-activated receptor delta (Homo sapiens), sequence (Q03181 whole entry, looked up): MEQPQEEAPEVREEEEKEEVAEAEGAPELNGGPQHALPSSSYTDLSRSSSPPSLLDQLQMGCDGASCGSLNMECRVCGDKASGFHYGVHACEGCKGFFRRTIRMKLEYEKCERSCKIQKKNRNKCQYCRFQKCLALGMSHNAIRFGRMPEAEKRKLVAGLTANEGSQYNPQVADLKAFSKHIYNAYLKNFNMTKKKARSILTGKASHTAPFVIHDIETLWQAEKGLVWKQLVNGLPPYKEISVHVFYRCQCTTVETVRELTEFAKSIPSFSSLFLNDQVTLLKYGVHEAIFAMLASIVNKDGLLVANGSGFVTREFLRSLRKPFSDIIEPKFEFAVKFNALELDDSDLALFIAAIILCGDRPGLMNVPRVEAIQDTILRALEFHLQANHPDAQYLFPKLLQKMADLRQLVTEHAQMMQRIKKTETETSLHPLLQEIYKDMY
Bile acid receptor (Homo sapiens), sequence (Q96RI1 whole entry, looked up): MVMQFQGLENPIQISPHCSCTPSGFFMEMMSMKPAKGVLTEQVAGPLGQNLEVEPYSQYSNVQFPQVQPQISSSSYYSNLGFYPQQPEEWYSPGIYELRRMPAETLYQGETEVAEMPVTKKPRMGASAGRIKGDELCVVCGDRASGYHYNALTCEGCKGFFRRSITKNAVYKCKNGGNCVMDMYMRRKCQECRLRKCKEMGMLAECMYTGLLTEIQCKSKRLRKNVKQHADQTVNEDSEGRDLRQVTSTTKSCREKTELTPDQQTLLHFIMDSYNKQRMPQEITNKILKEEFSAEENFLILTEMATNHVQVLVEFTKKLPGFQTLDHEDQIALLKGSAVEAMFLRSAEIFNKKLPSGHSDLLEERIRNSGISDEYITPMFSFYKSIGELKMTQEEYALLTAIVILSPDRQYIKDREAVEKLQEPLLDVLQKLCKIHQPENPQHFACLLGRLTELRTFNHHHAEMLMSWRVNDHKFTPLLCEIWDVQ
Aryl hydrocarbon receptor (Homo sapiens), sequence (P35869 whole entry, looked up): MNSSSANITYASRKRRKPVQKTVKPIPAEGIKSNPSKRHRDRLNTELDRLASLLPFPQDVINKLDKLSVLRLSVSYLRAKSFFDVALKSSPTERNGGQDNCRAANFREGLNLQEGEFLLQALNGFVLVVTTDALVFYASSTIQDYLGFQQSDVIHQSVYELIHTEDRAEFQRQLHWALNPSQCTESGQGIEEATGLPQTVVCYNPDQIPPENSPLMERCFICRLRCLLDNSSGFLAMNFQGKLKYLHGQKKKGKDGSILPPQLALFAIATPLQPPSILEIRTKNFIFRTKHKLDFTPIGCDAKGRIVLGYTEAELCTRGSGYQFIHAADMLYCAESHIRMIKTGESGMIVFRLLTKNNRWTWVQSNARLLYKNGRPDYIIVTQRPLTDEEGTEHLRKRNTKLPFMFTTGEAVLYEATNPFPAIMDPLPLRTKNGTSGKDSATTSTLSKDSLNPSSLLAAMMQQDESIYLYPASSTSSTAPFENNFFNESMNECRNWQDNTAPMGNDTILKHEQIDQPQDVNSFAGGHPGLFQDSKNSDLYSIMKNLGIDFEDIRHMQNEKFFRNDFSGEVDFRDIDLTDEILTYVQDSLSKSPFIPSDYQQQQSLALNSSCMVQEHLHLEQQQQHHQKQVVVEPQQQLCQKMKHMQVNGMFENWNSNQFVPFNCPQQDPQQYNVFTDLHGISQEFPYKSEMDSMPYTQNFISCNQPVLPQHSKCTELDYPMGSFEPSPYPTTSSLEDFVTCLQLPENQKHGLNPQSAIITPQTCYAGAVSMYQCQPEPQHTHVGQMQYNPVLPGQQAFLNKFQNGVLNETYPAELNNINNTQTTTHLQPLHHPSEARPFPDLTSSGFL
Peroxisome proliferator-activated receptor gamma (Homo sapiens), sequence (P37231 whole entry, looked up): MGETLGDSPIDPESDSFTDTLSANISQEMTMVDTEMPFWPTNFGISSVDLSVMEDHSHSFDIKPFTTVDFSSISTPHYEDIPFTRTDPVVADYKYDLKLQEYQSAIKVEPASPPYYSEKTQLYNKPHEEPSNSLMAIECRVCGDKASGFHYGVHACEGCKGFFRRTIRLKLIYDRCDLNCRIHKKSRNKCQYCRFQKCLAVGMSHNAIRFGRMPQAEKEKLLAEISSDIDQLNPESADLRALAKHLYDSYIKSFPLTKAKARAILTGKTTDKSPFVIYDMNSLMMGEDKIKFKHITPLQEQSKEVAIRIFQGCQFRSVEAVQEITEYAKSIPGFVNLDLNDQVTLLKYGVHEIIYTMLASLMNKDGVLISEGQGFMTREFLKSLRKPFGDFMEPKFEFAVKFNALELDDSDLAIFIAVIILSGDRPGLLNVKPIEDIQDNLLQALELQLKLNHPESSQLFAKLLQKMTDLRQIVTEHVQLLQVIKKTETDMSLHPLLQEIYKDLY

CC1(C)S[C@@H]2[C@H](NC(=O)Cc3ccccc3)C(=O)N2[C@H]1C(=O)O (tested in a mixture with another compound)
not listed: [16] | [17] | [18] | [19] | [20]
inactive: all other assays above

N[C@H]1C(O)O[C@H](CO)[C@@H](O)[C@@H]1O (some centres undefined)
not listed: [6] | [13] | [14] | [19] | [20]
inactive: all other assays above

COCc1nnc(-c2ccc[n+]([O-])c2)n1-c1c(Cl)c(Cl)cc2[nH]c(=O)c(=O)[nH]c12
not listed: [9] | [10] | [12] | [13]
inactive: all other assays above

C=CCN1CCc2nc(N)sc2CC1
not listed: [7] | [12] | [13] | [19] | [20]
inactive: all other assays above

CCOC(=O)CC(C(C)=O)C(C)=O
not listed: [6] | [19] | [20]
inactive: all other assays above

COC(=O)c1ccc(C(=O)O)cc1
not listed: [6]
inactive: all other assays above

COC(=O)N/N=C/c1c[n+]([O-])c2ccccc2[n+]1[O-]
not listed: [6] | [12] | [13] | [14] | [17] | [18]
inactive: all other assays above

COc1cc(OC)cc(OC)c1
not listed: [10] | [16]
inactive: all other assays above

CCOC(=O)COc1ccc2c(C)c(CCN(CC)CC)c(=O)oc2c1Cl
not listed: [8] | [10] | [12] | [16] | [18]
inactive: all other assays above

COC(=O)C(c1ccccc1Cl)N1CCc2sccc2C1 (centres undefined)
not listed: [6] | [12] | [19] | [20]
inactive: all other assays above

O=C1c2ccccc2C(=O)N1CO
not listed: [11] | [14] | [16] | [17] | [18] | [19] | [20]
inactive: all other assays above

CC1=C(O)C(=O)CO1
not listed: [6] | [12] | [14] | [16] | [17] | [19] | [20]
inactive: all other assays above

CN(C)CCc1c[nH]c2ccc(CS(=O)(=O)N3CCCC3)cc12
not listed: [4] | [9] | [11] | [19] | [20]
inactive: all other assays above

COc1cc(NS(=O)(=O)c2ccc(N)cc2)ncn1
not listed: [4] | [9] | [13] | [15] | [17] | [18] | [19] | [20]
inactive: all other assays above

C[Si](C)(C)O[Si](O)(O)O
not listed: [4] | [8] | [11] | [12] | [13] | [15] | [17]
inactive: all other assays above

C/C(Cl)=C/CCl
not listed: [6] | [9] | [11] | [12] | [17] | [18]
inactive: all other assays above

CC(O)CCCCn1c(=O)c2c(ncn2C)n(C)c1=O (centres undefined)
not listed: [6] | [11] | [13] | [16] | [19] | [20]
inactive: all other assays above

CC(C)(C)C(=O)CCc1ccc(Cl)cc1
not listed: [6] | [16] | [19] | [20]
inactive: all other assays above

CC(=O)Nc1ccc(OCCOCCOc2ccc(NC(C)=O)cc2)cc1
not listed: [6] | [10] | [12] | [14] | [17] | [18] | [19] | [20]
inactive: all other assays above

C/C=C/C(=O)CCCC
not listed: [6] | [10] | [11] | [13] | [15] | [17]
inactive: all other assays above

CC(O)C(CO)C(C)O (centres undefined)
not listed: [5] | [13] | [17] | [18] | [19] | [20]
inactive: all other assays above

CCCCS
not listed: [4] | [12] | [19] | [20]
inactive: all other assays above

BrCCOc1ccccc1
not listed: [6] | [8] | [11]
inactive: all other assays above

Cc1ccc(OC(=O)CC(C)C)cc1
not listed: [4] | [12] | [14] | [15] | [17] | [18]
inactive: all other assays above

C=CC(=O)OCCOCCOCC
inactive: [1] | [2] | [3] | [4] | [5] | [7] | [11] | [13] | [14] | [15]

CC(C)C(C)C
not listed: [6] | [9] | [17] | [18] | [19] | [20]
inactive: all other assays above

CCCCNCC
not listed: [6] | [8] | [11] | [17] | [18] | [19] | [20]
inactive: all other assays above

C=CCOC(=O)CCCCCCCC
not listed: [4] | [10] | [12] | [14] | [15]
inactive: all other assays above
